Screens deposited in PubChem by National Center for Advancing Translational Sciences (NCATS).
Hits are enriched below; roughly 19% of the tested compounds scored in any of these assays.
TGFb inhibitor: inhibitors of TGF-b signaling; HepG2 CAGA-GFP TGF-b/SMAD3 reporter, GFP fluorescence, 18 h; TGF-beta stimulated, 500 pg/mL final; Potency, µM (series often up to 46.1 µM), hits mostly inhibitors; 410,000 tested, 1.2% active; AID 588855; note: nearly all actives have a fitted effect of over 65% in size
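Cell-based qHTS in HEPG2 carrying a CAGA-GFP Smad reporter; compounds added before 500 pg/mL final TGF-beta, 18 h incubation at 37 degrees C, GFP fluorescence quantified per cell by imaging cytometry.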
IL1B secr inh: blocks inflammasome-driven IL-1 beta release | THP-1 LPS/ATP IL-1B secretion, AlphaLISA, 16 h; stronger effect = lower value | activity change, % at 57.5 µM | 360,000 tested, 4.7% active | AID 743279; in the data active = activity change below about -50%; inconclusive = mostly about -30% to -49%
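Secreted IL-1B measured by AlphaLISA bead assay after 16 h compound exposure of THP-1 cells; compounds (final up to 57.5 uM) added 1 h before LPS (250 ng/mL) and ATP (1.25 mM) stimulation; lower signal means less secretion.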
HepG2 tox: kills HepG2 cells in TGF-b inhibitor counter-screen | 410,000 tested, 0.76% active | HepG2 CAGA-GFP viability, ATP luminescence, 18 h | Potency, µM (series often up to 46.1 µM), hits mostly cytotoxic
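HepG2 CAGA-GFP cells (1000/well, DMEM with 1% FBS) received compound, then TGF-beta at 500 pg/mL final, and were incubated 18 hours at 37 degrees C. Viability was read by CellTiter-Glo luminescence. Media-only wells were set as complete cell-killing and DMSO as no toxicity.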
TDP1 cell CPT: DT40-hTDP1 cell growth loss with CPT; chicken DT40 Tdp1-/-;hTDP1 cells + 20 nM CPT, ATP luminescence, 48 h; Potency, µM (highest dose often 46.2 µM), usual class: inhibitors; 420,000 tested, 12% active; AID 686979; note: nearly all actives have a fitted effect of over 55% in size
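Chicken DT40 Tdp1-/- cells complemented with human TDP1, 400 cells/well, exposed to compounds plus 20 nM camptothecin for at least 48 h at 37 C; viability read as ATP content by CellTiter-Glo luminescence.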
TDP1 cell noCPT: qHTS for Inhibitors of human tyrosyl-DNA phosphodiesterase 1 (TDP1): qHTS in cells in absence of CPT. DT40 Tdp1-/- hTDP1 cells, no CPT, ATP luminescence, 48 h. Potency, µM (series often up to 46.2 µM), actives largely listed as inhibitors. 420,000 tested, 15% active; note: nearly all actives have a fitted effect of over 55% in size
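Readout: luminescence from CellTiter-Glo after 30 min in the dark at RT. Cells: DT40 Tdp1-/- with stable hTDP1, 400/well. Exposure: compounds alone, ≥48 hr, 37 °C.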
TDP1 inh: TDP1 (human) enzyme inhibition; Q9NUW8; recombinant TDP1, AlphaScreen DNA substrate cleavage; Potency, µM (top dose mostly 130 µM), actives largely listed as inhibitors; 350,000 tested, 0.28% active; AID 485290; note: nearly all actives have a fitted effect of over 40% in size
Target sequence (Q9NUW8 whole entry, looked up): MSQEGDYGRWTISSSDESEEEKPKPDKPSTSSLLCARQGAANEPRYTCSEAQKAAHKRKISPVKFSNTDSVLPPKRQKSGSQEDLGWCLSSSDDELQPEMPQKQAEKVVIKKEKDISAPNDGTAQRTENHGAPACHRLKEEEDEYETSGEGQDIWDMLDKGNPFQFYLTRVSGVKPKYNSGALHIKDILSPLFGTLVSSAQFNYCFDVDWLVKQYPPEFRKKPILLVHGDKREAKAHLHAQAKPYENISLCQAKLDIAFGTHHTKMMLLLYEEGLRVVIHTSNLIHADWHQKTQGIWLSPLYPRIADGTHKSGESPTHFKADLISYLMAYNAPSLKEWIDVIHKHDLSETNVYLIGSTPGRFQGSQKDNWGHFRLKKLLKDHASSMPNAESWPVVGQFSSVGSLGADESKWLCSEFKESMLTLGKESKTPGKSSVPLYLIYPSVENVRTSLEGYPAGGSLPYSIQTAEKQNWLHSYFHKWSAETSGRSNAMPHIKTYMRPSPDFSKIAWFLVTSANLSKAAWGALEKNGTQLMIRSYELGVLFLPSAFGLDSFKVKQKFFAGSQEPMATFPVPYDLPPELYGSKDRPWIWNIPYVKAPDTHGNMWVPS
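Steps: enzyme plus compound, 15 min RT; add biotin/phosphotyrosine-FITC oligonucleotide (15 nM final), react 5 min; add donor/acceptor beads (10 ug/ml final), 10 min; read AlphaScreen. Tdp1 at 1 nM final.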
Numbers stand for hits; n = inactive; u = inconclusive; x = not tested or not shown; [ ] = dose if it differs, or a comment. Unless noted, calls come from the whole dose curve; as a rule, active = well fitted curve in the direction sought with a large enough effect; inconclusive = small, poorly fitted or top-dose-only effect, or another doubt; inactive = no such curve, though single readings can be large; an effect the other way counts as inactive or inconclusive.

SMILES | TGFb inhibitor | IL1B secr inh | HepG2 tox | TDP1 cell CPT | TDP1 cell noCPT | TDP1 inh
CC(C)c1ccc(NC(=O)CSC2=Nc3ccccc3C3=NC(CCC(=O)NCc4ccco4)C(=O)N23)cc1 (stereo not given) | n | x | n | n | n | n
C=CCN1c2ccc(Br)cc2C(=O)CS1(=O)=O | u | n | n | u | u | n
COc1ccccc1NC(=O)CN1CCC(c2nc3ccccc3[nH]2)CC1 | n | n | n | u | 15µM | n
Cc1ccc(NS(=O)(=O)c2cc3c(cc2N2CCCCC2)NC(=O)CC3)cc1C | x | x | x | x | x | n
O=[N+]([O-])c1ccc(N2CCN(c3ccc([N+](=O)[O-])cc3CO)CC2)c(CO)c1 | n | n | n | 2.3µM | 2.9µM | x
CC(=O)Nc1ccc(S(=O)(=O)N2CCC(Oc3ccc(-n4cnnn4)cc3)CC2)cc1 | u | n | n | u | u | n
COC(=O)c1ccc(OC)c(Cn2c(=O)n(-c3cccc(Cl)c3)c(=O)c3c4c(sc32)CN(C(C)=O)CC4)c1 | u | x | n | n | n | n
CC(C)COC(=O)NCC12C=CC(O1)C1C(=O)N(c3ccc(Cl)cc3)C(=O)C12 (stereo not given) | n | n | n | 16.4µM | 18.4µM | n
COc1cc(S(=O)(=O)NCCc2c(C)[nH]c3ccccc23)c(C)cc1C | u | x | n | 18µM | 18µM | n
CCOCCn1ccc2c(OCC(=O)Nc3ccc(OC)c(OC)c3)cccc2c1=O | n | n | n | 15µM | 10µM | n
COc1ccc(C2=C(C)C(N3CCC(C(=O)Nc4cc(C)ccc4C)CC3)=NS2(=O)=O)cc1 | n | x | n | n | n | n
CCOC(=O)N1CCc2c(sc(NCc3cc(OC)c(OC)cc3OC)c2C(=O)Nc2ccc(OCC)cc2)C1 | u | x | n | u | u | n
CCC(=O)N1CCN(c2nc3c(C)cccc3s2)CC1 | n | x | n | u | u | n
CCOc1ccc(C(C)=O)cc1COC(=O)c1ccccc1C(=O)N(C)Cc1ccccc1 | n | u | n | 18.4µM | 7.31µM | n
CCCC[C@@H]1CC2=C(C(=O)OC(C)(C)O2)[C@@H](c2ccc(Cl)cc2)O1 | x | n | x | u | u | x
Cc1ccc(CN2CCSc3ccc(C(=O)Nc4ccc(Cl)cc4)cc32)cc1 | n | x | n | 23.1µM | u | n
Cc1cccc(-c2noc(CN(C(=O)COc3ccc(C(C)C)cc3)C(C)C)n2)c1 | u | x | n | u | 16µM | n
CCc1cccc(NC(=O)CSc2nncn3c2cc2sccc23)c1 | u | x | n | u | u | n
CC1CCN(S(=O)(=O)c2ccc3c(c2)N(CC(=O)Nc2ccc(F)c(Cl)c2)C(=O)CO3)CC1 | n | x | n | 23µM | 15µM | n
O=C(CSc1nc2nc(-c3cccs3)cc(C(F)(F)F)c2c(=O)[nH]1)Nc1ccc(F)c(F)c1 | u | n | n | 6.51µM | 4.11µM | n
CC(C)(C(N)=O)N1CCN(c2ncc(C(F)(F)F)cc2Cl)CC1 | n | n | n | 15µM | 15µM | n
CC(=O)N1CCc2c(sc3c2c(=O)n(CCc2ccccc2)c(=O)n3Cc2cccc(C)c2)C1 | n | x | n | 15µM | 16µM | n
COc1ccc(-c2cc(OC(=O)c3cccc(C)c3)c3c(C)oc(C)c3c(=O)c2)cc1 | n | x | n | u | u | n
COc1ccc(CCC(=O)Nc2ccc(C)c(S(=O)(=O)N(C)C)c2)cc1OC | n | n | n | u | 16µM | n
O=c1[nH]c(CSc2nnc(-c3ccccc3)n2-c2ccccc2)nc2ccccc12 | n | n | n | n | n | n
SMILES | TGFb inhibitor | IL1B secr inh | HepG2 tox | TDP1 cell CPT | TDP1 cell noCPT | TDP1 inh
COc1ccc(C2=Nn3c(nnc3-c3ccccc3O)SC2)c(OC)c1 | x | x | x | x | x | n
O=S(=O)(Cc1ccccc1)N1CCN(c2ncccn2)CC1 | n | n | n | n | n | x
COCc1nn2cc(-c3ccc(C)cc3)nc2s1 | u | x | n | n | u | n
CCCc1nc2sc3c(=O)n(N)cnc3c2c2c1CCCC2 | n | n | n | 11.6µM | 9.2µM | n
Cn1c(=O)c2c(nc(Br)n2Cc2nnc(N)s2)n(C)c1=O | n | n | n | n | n | x
O=C(O)Cc1sc(Nc2ccccc2Cl)nc1-c1ccccc1 | n | x | n | n | n | n
O=C(O)c1ccc(NC2=C/C(=N/S(=O)(=O)c3cccs3)c3ccccc3C2=O)cc1 | 14µM | -94 | n | 9.2µM | 6.5µM | x
CN(C)c1ccnc(Oc2ccc(C(C)(C)C)cc2)c1C#N | n | n | n | u | 16µM | n
COc1cc(NC(=O)COc2cc(O)c3c(c2)OC(C)(C)CC3=O)cc(OC)c1 | n | n | n | 16µM | 13µM | x
CC(=O)Oc1cc2c(cc1Cl)C1(CC(c3ccccc3Cl)O2)CC(C)(C)NC(=S)N1 (stereo not given) | u | n | n | 3.3µM | 2.6µM | n
O=C(Cn1ccc2cc(S(=O)(=O)N3CCCC3)ccc21)NCCc1ccccc1 | n | n | n | u | 23µM | n
COc1ccc(OCC(=O)Nc2ccc(N3CCOCC3)c(Cl)c2)cc1 | n | n | n | n | n | n
CC(NC(=O)CN1C(=O)NC2(CCCC2)C1=O)c1ccc2ccccc2c1 (stereo not given) | n | n | n | n | n | n
O=C(O)c1cc(-c2ccc(Cl)c(Cl)c2)n(-c2ccccc2)n1 | n | n | n | n | n | x
COCC(C)n1c(SCC(=O)Nc2c(C)n(C)n(-c3ccccc3)c2=O)nc2ccccc2c1=O (stereo not given) | n | n | n | n | n | n
COc1ccc(N(CC(=O)NCCSCc2ccco2)S(=O)(=O)c2ccccc2)cc1Cl | n | n | n | 15µM | 21µM | n
CCOc1ccccc1Nc1cc(C)nc2ccccc12 | n | n | n | 18.4µM | u | x
